Laboratory results as given in the supplement of paper PMC6607015.
Counter-ions that a name gives are not always drawn.

Assays:
Settings in all cases: compound concentration in added solution (µM; 5 µl added to 20 µl cells): 10; 18 h
A431 [1] = test: LBPA endosome anti-LBPA integrated intensity (sum per cell), Z-score; higher = more LBPA staining
Method in brief: (§1)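 The data are Z-scores, normalised in AcuityXpress, of integrated LBPA or filipin intensity in each cell, either whole-cell or restricted to LBPA endosomes. HeLa MZ or A431 cells, 3,500 per well in 20 µl, were seeded onto 5 µl of 10 µM compound solution in duplicate 384-well plates and incubated 18 h. Fixed cells were stained and imaged, with intensities extracted by MetaXpress segmentation.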

HeLa MZ [2] = test: as above
Method in brief: as §1

A431 [3] = test: whole-cell filipin (free cholesterol) integrated intensity, Z-score; higher = more cholesterol staining
Method in brief: as §1

HeLa MZ [4] = test: as above
Method in brief: as §1

A431 [5] = test: filipin (cholesterol) integrated intensity within LBPA endosomes, Z-score; higher = more cholesterol in LBPA endosomes
Method in brief: as §1

HeLa MZ [6] = test: as above
Method in brief: as §1

| Structure (SMILES) | LBPA endosome anti-LBPA integrated intensity (z-score) (A431 [1]) | LBPA endosome anti-LBPA integrated intensity (z-score) (HeLa MZ [2]) | whole-cell filipin (z-score) (A431 [3]) | whole-cell filipin (z-score) (HeLa MZ [4]) | filipin (z-score) (A431 [5]) | filipin (z-score) (HeLa MZ [6]) |
| --- | --- | --- | --- | --- | --- | --- |
| Cc1c(N)c(=O)n(-c2ccccc2)n1C [Ampyrone] | -0.478 | -0.409 | -0.998 | -1.26 | -0.379 | -0.625 |
| C=C1C[C@H]2[C@@H]3C=C(C)C4=CC(=O)CC[C@]4(C)[C@H]3CC[C@]2(C)[C@@]1(OC(C)=O)C(C)=O [Melengestrol acetate] | 1.2 | 1.67 | 2.08 | 1.46 | 1.58 | 1.05 |
| COc1ccccc1O [Guaiacol] | -0.278 | 0.0632 | 0.299 | -0.2 | -0.335 | -0.255 |
| CC(C)NC[C@@H](O)COc1cccc2ccccc12 [(R)-Propranolol hydrochloride] | 0.16 | 1.45 | 0.468 | -0.0727 | 0.133 | 0.265 |
| COC(=O)C1=C(C)NC(C)=C(C(=O)OCC(C)C)C1c1ccccc1[N+](=O)[O-] (configuration not stated) [Nisoldipine] | 0.222 | 1.99 | 0.622 | 0.224 | -0.263 | -0.481 |
| CN(C)CCOC1=Cc2ccccc2Sc2ccc(Cl)cc21 [Zotepine] | 3.49 | 1.41 | 1.18 | -0.352 | 3.08 | 1.71 |
| CC[C@H]1OC(=O)[C@H](C)[C@@H](O[C@H]2C[C@@](C)(OC)[C@@H](O)[C@H](C)O2)[C@H](C)[C@@H](O[C@@H]2O[C@H](C)C[C@H](N(C)C)[C@H]2O)[C@](C)(OC)C[C@@H](C)C(=O)[C@H](C)[C@@H](O)[C@]1(C)O [Clarithromycin] | -0.524 | 0.332 | -0.0542 | 0.0043 | -0.407 | -0.21 |
| CN(C)CC/C=C1\c2ccccc2CSc2ccccc21 [Dosulepin hydrochloride] | 1.61 | 0.828 | 1.17 | 0.164 | 1.82 | 0.976 |
| CC1CNc2c(cccc2S(=O)(=O)N[C@@H](CCCNC(=N)N)C(=O)N2CC[C@@H](C)C[C@@H]2C(=O)O)C1 (some centres not stated) [Argatroban] | -0.429 | -0.462 | -0.724 | 0.346 | -0.455 | -0.335 |
| Nc1cc(-c2ccncc2)c[nH]c1=O [Amrinone] | -0.468 | -0.737 | -0.578 | -0.805 | -0.461 | -0.541 |
| O=C1C(O)=C(O)C(=O)C(O)=C1O [Tetrahydroxy-1,4-quinone monohydrate] | -0.376 | 0.48 | -0.203 | -0.164 | -0.404 | -0.442 |
| CCCCC(=O)O[C@H]1CC[C@H]2[C@@H]3CCc4cc(O)ccc4[C@H]3CC[C@]12C [Estradiol Valerate] | -0.347 | -0.788 | 0.103 | 0.191 | -0.224 | -0.226 |
| COC(=O)C1=C(C#N)NC(C)=C(C(=O)OC(C)C)C1c1cccc([N+](=O)[O-])c1 (configuration not stated) [Nilvadipine] | -0.407 | -0.929 | 0.11 | 0.875 | -0.268 | -0.158 |
| CCCc1nc2c(C)cc(-c3nc4ccccc4n3C)cc2n1Cc1ccc(-c2ccccc2C(=O)O)cc1 [Telmisartan] | -0.132 | 0.924 | 0.0869 | 0.281 | -0.34 | -0.264 |
| COC(=O)C1=C(C)NC(C)=C(C(=O)OCCN(C)Cc2ccccc2)C1c1cccc([N+](=O)[O-])c1 (configuration not stated) [Nicardipine hydrochloride] | 1.9 | 0.904 | 1.24 | -0.142 | 1.79 | 0.881 |
| CN(C)CCCSC(=N)N [Dimaprit dihydrochloride] | -0.577 | -1.27 | -0.259 | -0.607 | -0.452 | -0.519 |
| CCn1cc(C(=O)O)c(=O)c2cc(F)c(N3CCNCC3)cc21 [Norfloxacin] | -0.548 | -0.705 | -0.938 | -1.18 | -0.584 | -0.612 |
| OCCN1CCN(CC/C=C2/c3ccccc3Sc3ccc(Cl)cc32)CC1 [Zuclopenthixol hydrochloride] | 3.18 | 1.68 | 0.421 | 0.439 | 2.79 | 2.86 |
| COC(=O)N/N=C/c1c[n+]([O-])c2ccccc2[n+]1[O-] [Carbadox] | -0.532 | -0.164 | -0.439 | -0.327 | -0.53 | -0.532 |
| O=C1c2ccccc2C(=O)C1c1ccccc1 [Phenindione] | -0.457 | 0.398 | -0.346 | -0.343 | -0.498 | -0.468 |
| CNC(=C[N+](=O)[O-])NCCSCc1ccc(CN(C)C)o1 [Ranitidine hydrochloride] | -0.424 | 0.0515 | -1.03 | -1.05 | -0.524 | -0.559 |
| O=C(O)[C@H]1/C(=C/CO)O[C@@H]2CC(=O)N21 [Potassium clavulanate] | -0.48 | -0.536 | 0.227 | -0.0014 | -0.358 | -0.433 |
| COc1cc(N)c(Cl)cc1C(=O)NC1CCN(CCCOc2ccc(F)cc2)CC1OC (configuration not stated) [Cisapride] | 0.467 | 0.977 | -0.114 | 0.308 | 0.0889 | 0.672 |
| CC(C)CC(=O)N[C@H](C(=O)N[C@H](C(=O)N[C@@H](CC(C)C)[C@@H](O)CC(=O)N[C@@H](C)C(=O)N[C@@H](CC(C)C)[C@@H](O)CC(=O)O)C(C)C)C(C)C [Pepstatin A] | -0.604 | -1.38 | -0.841 | -0.484 | -0.569 | -0.589 |

| Structure (SMILES) | LBPA endosome anti-LBPA integrated intensity (z-score) (A431 [1]) | LBPA endosome anti-LBPA integrated intensity (z-score) (HeLa MZ [2]) | whole-cell filipin (z-score) (A431 [3]) | whole-cell filipin (z-score) (HeLa MZ [4]) | filipin (z-score) (A431 [5]) | filipin (z-score) (HeLa MZ [6]) |
| --- | --- | --- | --- | --- | --- | --- |
| C#C[C@]1(O)CC[C@H]2[C@@H]3[C@H](C)CC4=C(CCC(=O)C4)[C@H]3CC[C@@]21C [Tibolone] | -0.522 | -0.57 | -0.775 | -0.295 | -0.476 | -0.561 |
| O=C(O)Cc1ccccc1Nc1c(Cl)cccc1Cl [Diclofenac sodium] | -0.542 | -0.789 | -0.65 | -0.702 | -0.505 | -0.603 |
| Nc1ccc(S(=O)(=O)Nc2ccnn2-c2ccccc2)cc1 [Sulfaphenazole] | -0.541 | -1.02 | -0.89 | -1.05 | -0.533 | -0.671 |
| CN(C)CCC=C1c2ccccc2C=Cc2ccccc21 [Cyclobenzaprine hydrochloride] | 2.59 | 2.51 | 1.71 | 0.233 | 2.57 | 2.22 |
| CC1(C)O[C@@H]2C[C@H]3[C@@H]4CCC5=CC(=O)CC[C@]5(C)[C@@]4(F)[C@@H](O)C[C@]3(C)[C@]2(C(=O)CCl)O1 [Halcinonide] | -0.266 | -0.708 | -0.0733 | 0.0912 | -0.203 | -0.18 |
| C[C@@H](O)[C@H]1C(=O)N2C(C(=O)O)=C(S[C@@H]3CN[C@H](C(=O)N(C)C)C3)[C@H](C)[C@H]12 [Meropenem] | -0.501 | -0.52 | 0.0963 | -0.649 | -0.531 | -0.725 |
| Cc1c(Nc2ncccc2C(=O)O)cccc1C(F)(F)F [Flunixin meglumine] | -0.51 | -0.897 | -0.493 | -0.611 | -0.459 | -0.549 |
| CN(C)[C@@H]1C(O)=C(C(=O)NCNCCCC[C@H](N)C(=O)O)C(=O)[C@@]2(O)C(O)=C3C(=O)c4c(O)cccc4[C@@](C)(O)[C@H]3C[C@@H]12 [Lymecycline] | -0.193 | 0.509 | 0.136 | 0.267 | -0.319 | -0.559 |
| CCCCC1C(=O)N(c2ccccc2)N(c2ccc(O)cc2)C1=O (configuration not stated) [Oxyphenbutazone] | -0.518 | -0.9 | 0.131 | 0.127 | -0.41 | -0.527 |
| CC1Cc2ccccc2N1NC(=O)c1ccc(Cl)c(S(N)(=O)=O)c1 (configuration not stated) [Indapamide] | -0.302 | 0.5 | -0.729 | -0.419 | -0.453 | -0.438 |
| C[C@@H](O)[C@H]1C(=O)N2C(C(=O)O)=C(SCCNC=N)C[C@H]12 [Imipenem] | -0.41 | 0.231 | -0.414 | 0.00347 | -0.461 | -0.385 |
| CN(C)CCN(Cc1ccccc1)c1ccccn1 [Tripelennamine hydrochloride] | -0.213 | 1.28 | 0.0432 | 0.362 | -0.29 | 0.335 |
| CC(C)[C@H](N)C(=O)OCCOCn1cnc2c(=O)nc(N)[nH]c21 [Valacyclovir hydrochloride] | -0.418 | 0.0601 | -0.723 | -0.237 | -0.459 | -0.357 |
| CCC(=O)OCC(=O)[C@@]1(OC(=O)CC)[C@@H](C)C[C@H]2[C@@H]3CCC4=CC(=O)C=C[C@]4(C)[C@@]3(Cl)[C@@H](O)C[C@@]21C [Beclomethasone dipropionate] | -0.15 | 0.711 | 0.251 | -0.00746 | -0.116 | 0.00681 |
| Nc1ncnc2c1ncn2[C@@H]1O[C@H](CO)[C@@H](O)[C@@H]1O [Vidarabine] | -0.521 | 0.0226 | -0.393 | 0.669 | -0.496 | -0.54 |
| CN1C(=O)OC(C)(C)C1=O [Trimethadione] | -0.446 | -0.0741 | -0.388 | -0.0387 | -0.476 | -0.496 |
| N#Cc1ccc(C2CCCc3cncn32)cc1 (configuration not stated) [Fadrozole hydrochloride] | -0.639 | -1.49 | -1.18 | -0.874 | -0.538 | -0.502 |
| C[C@]12C=CC(=O)C=C1CC[C@@H]1[C@@H]2C(=O)C[C@@]2(C)[C@H]1CC[C@]2(O)C(=O)CO [Prednisone] | -0.485 | -0.977 | -0.505 | 0.0271 | -0.452 | -0.412 |
| CC[C@H]1OC(=O)C[C@@H](O)[C@H](C)[C@@H](O[C@@H]2O[C@H](C)[C@@H](O[C@H]3C[C@@](C)(O)[C@@H](O)[C@H](C)O3)[C@H](N(C)C)[C@H]2O)[C@@H](CC=O)C[C@@H](C)C(=O)/C=C/C(C)=C/[C@@H]1CO[C@@H]1O[C@H](C)[C@@H](O)[C@@H](OC)[C@H]1OC [Tylosin] | -0.392 | 0.456 | -0.334 | -0.339 | -0.399 | -0.321 |
| CN1CCN(C2=Nc3cc(Cl)ccc3Nc3ccccc32)CC1 [Clozapine] | 1.19 | 2.46 | 0.629 | -0.114 | 0.781 | 1.4 |
| CN(C)[C@@H]1C(O)=C(C(N)=O)C(=O)[C@@]2(O)C(O)=C3C(=O)c4c(O)cccc4[C@@](C)(O)[C@H]3C[C@@H]12 [Tetracycline hydrochloride] | -0.508 | 0.0873 | -0.872 | -0.867 | -0.521 | -0.698 |
| CCN(CCCc1ccccc1)CCCc1ccccc1 [Alverine citrate salt] | 2.06 | 1.56 | 1.13 | -0.0321 | 1.44 | 0.403 |
| Nc1ccc(S(=O)(=O)NC(=O)c2ccccc2)cc1 [Sulfabenzamide] | -0.476 | -1.38 | -0.453 | -0.0901 | -0.451 | -0.401 |
